# Results filed as inconclusive are left out. A structure can be active in one record and inactive in another. The source made the active and inactive calls. The calls were made as follows, unless noted: active = hit-call score of the fitted dose curve at least 0.9, where 1 is the maximum; inconclusive = response in the unintended direction; inactive = score below 0.9.
# Key:
# [1] = ATG_FoxO_CIS: Attagene CIS-FACTORIAL HepG2 Assay for human Forkhead box O (FoxO) (AID 2282943; active = hit-call score of the fitted dose curve at least 0.9, where 1 is the maximum; inactive = score below 0.9); conditions: HepG2 Attagene cis-reporter, FoxO element, mRNA; actives raise or lower the signal
# How it was run: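 Values reflect reporter mRNA induction or loss in HepG2 cells 24 h post-dosing, fitted bidirectionally with DMSO as negative control and baseline. Detection used RT-PCR and fluorescence capillary electrophoresis.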
# [2] = target: Heat shock factor protein 1 (Homo sapiens) (UniProt Q00613); assay: ATG_HSE_CIS: Attagene CIS-FACTORIAL HepG2 Assay for human Heat Shock Transcription Factor 1 (HSE) (AID 2282953; active = hit-call score of the fitted dose curve at least 0.9, where 1 is the maximum; inactive = score below 0.9); conditions: HepG2 HSE cis-reporter, Attagene RNA transcription; actives raise or lower the signal
# How it was run: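 Cells were transfected with cis-element-driven reporter constructs, dosed for 24 h, then total RNA was reverse-transcribed and reporter cDNA amplified, FAM-labelled and digested with HpaI. Fragments were resolved by capillary electrophoresis; gain or loss was fitted against DMSO.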
# [3] = ATG_PBREM_CIS: Attagene CIS-FACTORIAL HepG2 Assay for human Phenobarbital-responsive Enhancer Module (PBREM) (AID 2282955; active = hit-call score of the fitted dose curve at least 0.9, where 1 is the maximum; inactive = score below 0.9); conditions: HepG2 PBREM cis-reporter, Attagene multiplexed transcription; actives raise or lower the signal
# How it was run: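 Endogenous transcription factors in human liver HepG2 cells drive a PBREM cis-element reporter, whose transcript level after 24 h treatment is quantified by RT-PCR with capillary electrophoresis; activity fitted in both directions against DMSO.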
# [4] = target: Hepatocyte nuclear factor 4-alpha (Homo sapiens) (UniProt P41235); assay: ATG_HNF4a_TRANS: Attagene TRANS-FACTORIAL HepG2 Assay for human Hepatocyte Nuclear Factor 4 alpha (HNF4a) (AID 2282982); conditions: HepG2 HNF4a transactivation reporter, mRNA readout
# How it was run: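 In this trans-factorial format, a chimeric HNF4a-GAL4 fusion drives a GAL4-UAS reporter in transfected HepG2 liver cells. After 24 h treatment, reporter mRNA induction is measured by RT-PCR with capillary electrophoresis, relative to DMSO.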
# [5] = ATG_M_06_TRANS: Attagene TRANS-FACTORIAL HepG2 Assay for M06 Transcription Factor (Internal Marker) (AID 2282983); conditions: HepG2 Attagene TRANS M06 internal marker reporter
# How it was run: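 Background control endpoint: reporter mRNA from transiently transfected HepG2 after 24 h dosing, detected by RT-PCR with capillary electrophoresis fluorescence. Analysed for gain versus DMSO.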
# [6] = target: human Peroxisome Proliferator-activated Receptor alpha (PPARa), PPARA (gene 5465) (UniProt Q07869); assay: ATG_PPARa_TRANS: Attagene TRANS-FACTORIAL HepG2 Assay for human Peroxisome Proliferator-activated Receptor alpha (PPARa) (AID 2283001);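 as to AC50: potency for gain of reporter signal over DMSO so agonist or activator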
# How it was run: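 Cells (HepG2) are transfected with multiple reporter transcription units, exposed to chemical for 24 h, then total RNA is reverse-transcribed and amplified. Labelled products are quantified by capillary electrophoresis; induction is referenced to DMSO.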
# [7] = target: Peroxisome proliferator-activated receptor gamma (Homo sapiens) (UniProt P37231); assay: ATG_PPARg_TRANS: Attagene TRANS-FACTORIAL HepG2 Assay for human Peroxisome Proliferator-activated Receptor-gamma (PPARg) (AID 2283007)
# How it was run: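 Transient transfection of HepG2 with GAL4-UAS-driven reporter units; chemical dosing 24 h; total RNA → oligo(dT) RT → PCR with reporter primers → 6-FAM primer extension → HpaI digest 2 h 37 C → capillary electrophoresis. Positive direction vs DMSO.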
# [8] = target: Nuclear receptor subfamily 1 group I member 2 (Homo sapiens) (UniProt O75469); assay: ATG_PXR_TRANS: Attagene TRANS-FACTORIAL HepG2 Assay for human Pregnane X Receptor (PXR) (AID 2283008)
# How it was run: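 Multiplexed TRANS reporter panel in HepG2; this component tracks PXR-Gal4-driven reporter mRNA after 24 h dosing, measured by RT-PCR with capillary electrophoresis fluorescence, fitted against DMSO.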
# [9] = target: Retinoic acid receptor RXR-alpha (Homo sapiens) (UniProt P19793); assay: ATG_RXRa_TRANS: Attagene TRANS-FACTORIAL HepG2 Assay for human Retinoid X Receptor alpha (RXRa) (AID 2283012)
# How it was run: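 Measures exogenous chimeric NR-GAL4 activity in transfected HepG2 liver cells after 24 h of dosing. Induced reporter mRNA was detected by RT-PCR with capillary electrophoresis, and gain of signal was analysed against DMSO.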
# [10] = target: human Thyroid Receptor alpha (THRa1), THRA (gene 7067) (UniProt P10827); assay: ATG_THRa1_TRANS: Attagene TRANS-FACTORIAL HepG2 Assay for human Thyroid Receptor alpha (THRa1) (AID 2283014)
# How it was run: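 Reporter transcript induction, read by capillary electrophoresis of 6-FAM-labelled RT-PCR products, reflects activity of a transfected THRa1-Gal4 fusion in HepG2 liver cells. Cells were dosed for 24 h; activity was fitted in the positive direction against DMSO.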
# [11] = target: Cellular tumor antigen p53 (Homo sapiens) (UniProt P04637); assay: TOX21_p53_BLA_p2_ratio: Tox21 HCT-116 p53 Agonism Beta-lactamase Assay, Ratio, Phase 2 (AID 2283592)
# How it was run: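 Plated HCT116 p53-bla cells (4000/well) received compound after 5 h, then 16 h at 37C/5% CO2. CCF4-AM added, 2 h RT. Ratio of 460 to 530 nm emission taken as the p53 reporter signal.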
# [12] = target: Cellular tumor antigen p53 (Homo sapiens) (UniProt P04637); assay: TOX21_p53_BLA_p3_ratio: Tox21 HCT-116 p53 Agonism Beta-lactamase Assay, Ratio, Phase 3 (AID 2283596)
# How it was run: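 Cells were seeded at 4000/well, rested 5 h at 37C, then dosed with DMSO compound solutions (217-fold dilution) for 16 h. CCF4-AM substrate was loaded for 2 h at room temperature, and the 460/530 nm emission ratio was fitted for gain of signal versus DMSO.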
# [13] = target: Cellular tumor antigen p53 (Homo sapiens) (UniProt P04637); assay: TOX21_p53_BLA_p5_ratio: Tox21 HCT-116 p53 Agonism Beta-lactamase Assay, Ratio, Phase 5 (AID 2283599)
# How it was run: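 HCT-116 cells carrying a p53-inducible beta-lactamase reporter were seeded at 4000 cells/well and dosed after 5 h with compound in DMSO (217-fold dilution). After 16 h at 37C, CCF4-AM substrate was added for 2 h, and the 460/530 nm emission ratio was scored as gain-of-signal versus DMSO.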
# [14] = TOX21_p53_BLA_p5_viability: Viability Assessment in the Tox21 HCT-116 p53 Agonism Beta-lactamase Assay, Phase 5 (AID 2283600)
# How it was run: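 Workflow: seed 4000 cells per well, wait 5 h, add compounds (DMSO, 217-fold dilution), incubate 16 h, load CCF4-AM 2 h, add CellTiter-Glo, read luminescence after 30 min.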
# [15] = ATG_M_19_CIS: Attagene CIS-FACTORIAL HepG2 Assay for M19 Transcription Factor (Internal Marker) (AID 2282939; active = hit-call score of the fitted dose curve at least 0.9, where 1 is the maximum; inactive = score below 0.9); conditions: HepG2 Attagene CIS-FACTORIAL M19 internal marker reporter; actives raise or lower the signal
# How it was run: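 Background-control endpoint from a multiplexed HepG2 reporter panel. Cells carrying cis-regulated reporter constructs are treated 24 h, then reporter transcripts are amplified, fluorescently labelled and sized by capillary electrophoresis. DMSO defines baseline.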
# [16] = target: Hypoxia-inducible factor 1-alpha (Homo sapiens) (UniProt Q16665); assay: ATG_HIF1a_CIS: Attagene CIS-FACTORIAL HepG2 Assay for human Hypoxia Inducible Factor 1 (HIF1A) (AID 2282951; active = hit-call score of the fitted dose curve at least 0.9, where 1 is the maximum; inactive = score below 0.9); conditions: HepG2 Attagene cis-factorial HIF1a reporter transcription; actives raise or lower the signal
# How it was run: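 Transient MRTU transfection of human HepG2 liver cells, 24 h compound treatment, then total RNA isolation, oligo(dT) reverse transcription, PCR amplification, fluorescent labelling and capillary electrophoresis of reporter fragments. Gain or loss relative to DMSO.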
# [17] = ATG_RORE_CIS: Attagene CIS-FACTORIAL HepG2 Assay for human RAR-related Orphan Receptor Element (RORE) (AID 2282959; active = hit-call score of the fitted dose curve at least 0.9, where 1 is the maximum; inactive = score below 0.9); conditions: HepG2 Attagene cis-factorial RORE reporter, mRNA; actives raise or lower the signal
# How it was run: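 Transient MRTU transfection of human HepG2 liver cells (FuGene 6); 24 h compound exposure; TriZol RNA, oligo(dT) RT, PCR, FAM labeling, HpaI cut, CE fragment analysis. DMSO = negative control/baseline.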
# [18] = target: Cellular tumor antigen p53 (Homo sapiens) (UniProt P04637); assay: TOX21_p53_BLA_p4_ratio: Tox21 HCT-116 p53 Agonism Beta-lactamase Assay, Ratio, Phase 4 (AID 2283601)
# How it was run: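 HCT116 cells carrying an inducible beta-lactamase reporter were plated at 4000 cells/well, rested 5 h, then exposed to compounds in DMSO (217-fold dilution) for 16 h at 37C. CCF4-AM substrate was loaded 2 h at room temperature; 460/530 nm emission ratio scored gain-of-signal versus DMSO.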
# [19] = ATG_NRF2_ARE_CIS: Attagene CIS-FACTORIAL HepG2 Assay for human Nuclear Factor Erythroid 2 Related Factor 2 (NFR2) response to Antioxidant Response Elements (ARE) (AID 2282992; active = hit-call score of the fitted dose curve at least 0.9, where 1 is the maximum; inactive = score below 0.9); conditions: HepG2 Attagene ARE/NRF2 reporter, transcription factor activity; actives raise or lower the signal
# How it was run: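 Using transiently transfected HepG2 cells exposed for 24 h, reporter mRNA levels were determined by RT-PCR with fluorescent primer extension and capillary electrophoresis, analysed for gain or loss of signal against DMSO.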
# [20] = ATG_GRE_CIS: Attagene CIS-FACTORIAL HepG2 Assay for human Glucocorticoid Response Elements (GRE) (AID 2282947; active = hit-call score of the fitted dose curve at least 0.9, where 1 is the maximum; inactive = score below 0.9); conditions: HepG2 GRE cis-reporter, Attagene multiplex mRNA; actives raise or lower the signal
# How it was run: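 Cells (HepG2) bearing transfected cis-promoter reporter transcription units were treated with chemical for 24 hours. Reporter mRNA was measured via RT-PCR with capillary electrophoresis, and activity was fitted in both directions relative to DMSO.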
# Chain of Retinoic acid receptor RXR-alpha (Homo sapiens) (P19793 whole entry, looked up, the tested form may be a part): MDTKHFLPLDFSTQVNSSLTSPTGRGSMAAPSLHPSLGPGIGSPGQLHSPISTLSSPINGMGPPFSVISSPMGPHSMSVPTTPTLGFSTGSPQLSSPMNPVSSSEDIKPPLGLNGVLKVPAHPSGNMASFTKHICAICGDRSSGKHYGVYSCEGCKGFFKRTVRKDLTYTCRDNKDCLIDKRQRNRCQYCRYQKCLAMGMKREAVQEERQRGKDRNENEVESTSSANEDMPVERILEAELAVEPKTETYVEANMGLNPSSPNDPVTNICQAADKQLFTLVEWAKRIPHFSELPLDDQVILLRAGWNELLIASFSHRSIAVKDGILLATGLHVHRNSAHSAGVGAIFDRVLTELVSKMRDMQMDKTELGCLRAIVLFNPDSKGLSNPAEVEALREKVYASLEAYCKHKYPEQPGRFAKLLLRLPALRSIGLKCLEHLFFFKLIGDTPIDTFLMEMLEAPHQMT
# Chain of Heat shock factor protein 1 (Homo sapiens) (Q00613 whole entry, looked up, the tested form may be a part): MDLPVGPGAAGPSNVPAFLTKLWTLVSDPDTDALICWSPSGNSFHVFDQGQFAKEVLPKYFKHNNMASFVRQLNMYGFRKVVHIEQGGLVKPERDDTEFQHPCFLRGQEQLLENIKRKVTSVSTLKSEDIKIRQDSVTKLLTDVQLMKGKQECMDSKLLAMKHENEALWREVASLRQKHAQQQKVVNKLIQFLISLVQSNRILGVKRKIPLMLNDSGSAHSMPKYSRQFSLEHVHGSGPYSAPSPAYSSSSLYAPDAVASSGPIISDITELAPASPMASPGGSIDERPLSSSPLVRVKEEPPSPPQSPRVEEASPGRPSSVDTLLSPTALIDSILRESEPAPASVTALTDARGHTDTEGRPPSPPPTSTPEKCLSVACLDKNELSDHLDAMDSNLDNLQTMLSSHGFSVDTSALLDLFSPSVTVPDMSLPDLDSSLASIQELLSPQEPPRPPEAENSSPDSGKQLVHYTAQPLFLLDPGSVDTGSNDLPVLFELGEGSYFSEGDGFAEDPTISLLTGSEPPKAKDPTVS
# Chain of Nuclear receptor subfamily 1 group I member 2 (Homo sapiens) (O75469 whole entry, looked up, the tested form may be a part): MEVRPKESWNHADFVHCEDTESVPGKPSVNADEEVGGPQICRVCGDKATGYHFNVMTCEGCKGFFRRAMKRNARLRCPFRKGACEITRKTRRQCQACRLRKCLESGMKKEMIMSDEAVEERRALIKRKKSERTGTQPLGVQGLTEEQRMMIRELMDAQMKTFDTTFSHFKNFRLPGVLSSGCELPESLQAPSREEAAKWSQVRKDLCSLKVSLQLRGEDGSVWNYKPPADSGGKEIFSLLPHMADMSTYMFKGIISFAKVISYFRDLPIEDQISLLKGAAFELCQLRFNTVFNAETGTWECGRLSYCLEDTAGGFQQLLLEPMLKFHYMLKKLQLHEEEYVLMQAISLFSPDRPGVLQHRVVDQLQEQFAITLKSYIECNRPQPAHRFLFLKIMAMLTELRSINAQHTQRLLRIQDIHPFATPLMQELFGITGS
# Chain of Peroxisome proliferator-activated receptor gamma (Homo sapiens) (P37231 whole entry, looked up, the tested form may be a part): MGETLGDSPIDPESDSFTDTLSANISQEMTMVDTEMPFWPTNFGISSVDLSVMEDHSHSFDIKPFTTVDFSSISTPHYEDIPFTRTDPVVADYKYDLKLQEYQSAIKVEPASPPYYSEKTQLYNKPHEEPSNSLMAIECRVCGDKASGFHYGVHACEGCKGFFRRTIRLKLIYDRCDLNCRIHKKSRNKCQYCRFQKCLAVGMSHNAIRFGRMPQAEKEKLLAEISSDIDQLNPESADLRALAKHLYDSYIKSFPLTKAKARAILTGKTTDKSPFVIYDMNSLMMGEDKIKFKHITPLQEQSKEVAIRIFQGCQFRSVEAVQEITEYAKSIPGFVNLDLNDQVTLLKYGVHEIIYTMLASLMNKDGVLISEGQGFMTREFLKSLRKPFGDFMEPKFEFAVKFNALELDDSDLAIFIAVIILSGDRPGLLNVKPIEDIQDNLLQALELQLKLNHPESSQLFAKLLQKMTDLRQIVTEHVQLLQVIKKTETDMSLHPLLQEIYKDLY
# Chain of Hepatocyte nuclear factor 4-alpha (Homo sapiens) (P41235 whole entry, looked up, the tested form may be a part): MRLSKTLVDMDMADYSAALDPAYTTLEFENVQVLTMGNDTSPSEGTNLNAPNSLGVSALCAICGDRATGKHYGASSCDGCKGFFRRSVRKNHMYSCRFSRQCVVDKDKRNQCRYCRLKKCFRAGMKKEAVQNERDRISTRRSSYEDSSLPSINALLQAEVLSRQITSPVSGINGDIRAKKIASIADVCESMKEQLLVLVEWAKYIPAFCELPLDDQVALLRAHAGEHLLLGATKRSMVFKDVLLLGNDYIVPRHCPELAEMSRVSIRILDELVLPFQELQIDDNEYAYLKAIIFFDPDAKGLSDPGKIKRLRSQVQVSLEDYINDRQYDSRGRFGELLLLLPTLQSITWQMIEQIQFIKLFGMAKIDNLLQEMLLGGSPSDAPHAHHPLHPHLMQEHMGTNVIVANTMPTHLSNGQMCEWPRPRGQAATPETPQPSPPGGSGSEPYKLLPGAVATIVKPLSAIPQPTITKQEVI
# Chain of Hypoxia-inducible factor 1-alpha (Homo sapiens) (Q16665 whole entry, looked up, the tested form may be a part): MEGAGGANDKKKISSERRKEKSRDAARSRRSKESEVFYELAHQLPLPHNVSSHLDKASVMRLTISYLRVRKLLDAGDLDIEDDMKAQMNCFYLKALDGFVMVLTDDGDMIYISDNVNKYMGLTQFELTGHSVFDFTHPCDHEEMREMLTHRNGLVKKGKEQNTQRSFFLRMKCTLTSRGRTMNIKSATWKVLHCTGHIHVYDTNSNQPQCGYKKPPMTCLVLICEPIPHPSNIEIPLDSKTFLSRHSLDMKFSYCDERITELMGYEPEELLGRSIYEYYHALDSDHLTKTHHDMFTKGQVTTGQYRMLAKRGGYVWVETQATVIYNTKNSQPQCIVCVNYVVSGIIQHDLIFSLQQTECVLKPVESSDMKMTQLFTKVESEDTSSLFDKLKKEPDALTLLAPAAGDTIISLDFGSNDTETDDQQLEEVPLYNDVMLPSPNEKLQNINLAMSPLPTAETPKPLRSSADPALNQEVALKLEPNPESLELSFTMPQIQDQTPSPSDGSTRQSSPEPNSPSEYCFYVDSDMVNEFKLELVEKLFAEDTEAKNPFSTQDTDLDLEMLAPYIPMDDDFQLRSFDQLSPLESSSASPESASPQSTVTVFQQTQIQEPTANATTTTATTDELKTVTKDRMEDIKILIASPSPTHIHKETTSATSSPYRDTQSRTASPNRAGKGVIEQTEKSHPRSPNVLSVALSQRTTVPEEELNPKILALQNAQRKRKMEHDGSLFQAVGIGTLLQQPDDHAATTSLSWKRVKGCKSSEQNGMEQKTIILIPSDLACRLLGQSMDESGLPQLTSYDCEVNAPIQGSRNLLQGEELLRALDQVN
# Chain of Cellular tumor antigen p53 (Homo sapiens) (P04637 whole entry, looked up): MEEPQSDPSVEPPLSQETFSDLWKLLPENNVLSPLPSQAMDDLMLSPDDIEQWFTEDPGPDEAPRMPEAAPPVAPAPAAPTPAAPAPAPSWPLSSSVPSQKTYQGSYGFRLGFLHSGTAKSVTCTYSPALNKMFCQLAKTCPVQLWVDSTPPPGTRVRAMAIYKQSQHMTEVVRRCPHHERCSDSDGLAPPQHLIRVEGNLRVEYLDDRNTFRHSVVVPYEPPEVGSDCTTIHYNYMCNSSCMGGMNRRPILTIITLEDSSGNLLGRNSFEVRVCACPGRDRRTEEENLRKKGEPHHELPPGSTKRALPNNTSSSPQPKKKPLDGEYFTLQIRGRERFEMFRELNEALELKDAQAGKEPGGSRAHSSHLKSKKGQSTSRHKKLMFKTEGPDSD
# Chain of human Peroxisome Proliferator-activated Receptor alpha (PPARa), PPARA (gene 5465) (Q07869 whole entry, looked up): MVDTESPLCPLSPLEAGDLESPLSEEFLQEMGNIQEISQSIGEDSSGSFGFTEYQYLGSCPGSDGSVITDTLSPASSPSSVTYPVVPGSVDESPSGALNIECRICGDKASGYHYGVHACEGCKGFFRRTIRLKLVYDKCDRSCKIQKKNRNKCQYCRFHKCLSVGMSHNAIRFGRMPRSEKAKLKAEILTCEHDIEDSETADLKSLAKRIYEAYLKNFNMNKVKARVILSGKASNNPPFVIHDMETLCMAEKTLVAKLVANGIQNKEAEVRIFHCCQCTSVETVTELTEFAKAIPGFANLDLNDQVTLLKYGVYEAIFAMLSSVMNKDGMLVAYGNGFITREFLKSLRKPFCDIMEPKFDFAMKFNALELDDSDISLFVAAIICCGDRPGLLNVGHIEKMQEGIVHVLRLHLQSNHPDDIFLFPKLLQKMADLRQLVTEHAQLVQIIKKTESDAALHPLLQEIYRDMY
# Chain of human Thyroid Receptor alpha (THRa1), THRA (gene 7067) (P10827 whole entry, looked up, the tested form may be a part): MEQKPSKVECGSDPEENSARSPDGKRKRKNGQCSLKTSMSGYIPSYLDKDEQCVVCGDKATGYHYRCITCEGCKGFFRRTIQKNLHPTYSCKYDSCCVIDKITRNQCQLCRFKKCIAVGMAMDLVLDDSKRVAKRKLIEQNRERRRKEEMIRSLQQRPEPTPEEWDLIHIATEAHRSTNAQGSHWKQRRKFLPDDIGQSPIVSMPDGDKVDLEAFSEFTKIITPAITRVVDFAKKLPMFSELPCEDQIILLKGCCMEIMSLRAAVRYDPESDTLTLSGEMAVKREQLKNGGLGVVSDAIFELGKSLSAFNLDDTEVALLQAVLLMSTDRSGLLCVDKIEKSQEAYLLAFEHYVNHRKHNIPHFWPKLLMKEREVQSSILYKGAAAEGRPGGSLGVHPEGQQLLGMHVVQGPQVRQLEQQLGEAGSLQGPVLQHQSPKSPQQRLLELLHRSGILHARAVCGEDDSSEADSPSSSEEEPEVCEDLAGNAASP
smiles,measurement,setting,value
O=C1C=CC(=O)C=C1,outcome,[1],inactive
same,outcome,[2],inactive
same,outcome,[3],inactive
same,outcome,[4],inactive
same,outcome,[5],inactive
same,outcome,[6],inactive
same,outcome,[7],inactive
same,outcome,[8],inactive
same,outcome,[9],inactive
same,outcome,[10],inactive
same,outcome,[11],inactive
same,AC50,[12],71.3 µM (active)
same,outcome,[12],inactive
same,outcome,[13],inactive
same,outcome,[14],inactive
COC(=O)COc1ccc(Cl)cc1Cl,outcome,[15],inactive
same,outcome,[1],inactive
same,outcome,[16],inactive
same,outcome,[17],inactive
same,outcome,[4],inactive
same,outcome,[8],inactive
same,outcome,[9],inactive
same,outcome,[10],inactive
same,outcome,[11],inactive
same,outcome,[12],inactive
same,outcome,[14],inactive
same,outcome,[18],inactive
CC(=O)c1cc2c(cc1C)C(C)(C)C(C)CC2(C)C (stereo not drawn),AC50,[15],128 µM (active)
same,AC50,[16],2.78 µM (active)
same,AC50,[2],116 µM (active)
same,outcome,[3],inactive
same,AC50,[17],166 µM (active)
same,outcome,[4],inactive
same,outcome,[5],inactive
same,outcome,[7],inactive
same,AC50,[8],3.25 µM (active)
same,AC50,[9],22.8 µM (active)
same,outcome,[10],inactive
same,outcome,[11],inactive
same,outcome,[12],inactive
same,outcome,[13],inactive
same,outcome,[14],inactive
same,outcome,[18],inactive
NNc1ccccc1,outcome,[15],inactive
same,outcome,[16],inactive
same,outcome,[2],inactive
same,outcome,[3],inactive
same,outcome,[17],inactive
same,outcome,[4],inactive
same,outcome,[5],inactive
same,AC50,[19],47.1 µM (active)
same,outcome,[6],inactive
same,AC50,[7],29.2 µM (active)
same,AC50,[8],36.6 µM (active)
same,outcome,[9],inactive
same,outcome,[10],inactive
O=[N+]([O-])c1cc(C(F)(F)F)c(Cl)c([N+](=O)[O-])c1Cl,outcome,[1],inactive
same,outcome,[20],inactive
same,outcome,[16],inactive
same,AC50,[2],5.39 µM (active)
same,outcome,[17],inactive
same,AC50,[4],11.1 µM (active)
same,outcome,[5],inactive
same,AC50,[19],1.3 µM (active)
same,AC50,[6],52.5 µM (active)
same,AC50,[7],8.34 µM (active)
same,outcome,[8],inactive
same,outcome,[10],inactive
same,AC50,[11],13.3 µM (active)
same,AC50,[12],22.2 µM (active)
same,AC50,[13],21 µM (active)
same,AC50,[14],46.1 µM (active)
same,AC50,[18],21.9 µM (active)

# Reference: PubChem BioAssay (EPA / NIEHS)
